Compound activity: PubChem, National Center for Advancing Translational Sciences (NCATS)
A selection: hits, their analogues and other compounds. The true share with any hit is near 18%.
DT40 TDP1 CPT: qHTS for Inhibitors of human tyrosyl-DNA phosphodiesterase 1 (TDP1): qHTS in cells in presence of CPT. chicken DT40 Tdp1-/-;hTDP1 cells + 20 nM CPT, ATP luminescence, 48 h. Potency, µM (doses to about 46.2 µM), for inactives: at the top dose activity change, negative = growth inhibition, hits mostly inhibitors. 420,000 tested, 12% active; further: potency means the concentration at half of the fitted maximal effect; nearly all actives have a fitted effect of over 55% in size
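Cell growth measured by CellTiter-Glo luminescence after a minimum 48 h, 37 C compound exposure with 20 nM CPT in Tdp1-knockout DT40 cells stably expressing hTDP1, seeded 400/well; qHTS titration format.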
Six1-Eya2 inh: qHTS Assay for Inhibitors of the Six1/Eya2 Interaction; Homeobox protein SIX1 (Homo sapiens) + Protein phosphatase EYA2 (Homo sapiens), …; AlphaScreen GST-Six1/His-Eya2 binding, biochemical; stronger effect = lower value; activity change, % (concentration not given with the values); 360,000 tested, 0.56% active; in the data active means activity change below about -65%; inconclusive means mostly about -30% to -63%
Target sequence (O00167 whole entry, looked up): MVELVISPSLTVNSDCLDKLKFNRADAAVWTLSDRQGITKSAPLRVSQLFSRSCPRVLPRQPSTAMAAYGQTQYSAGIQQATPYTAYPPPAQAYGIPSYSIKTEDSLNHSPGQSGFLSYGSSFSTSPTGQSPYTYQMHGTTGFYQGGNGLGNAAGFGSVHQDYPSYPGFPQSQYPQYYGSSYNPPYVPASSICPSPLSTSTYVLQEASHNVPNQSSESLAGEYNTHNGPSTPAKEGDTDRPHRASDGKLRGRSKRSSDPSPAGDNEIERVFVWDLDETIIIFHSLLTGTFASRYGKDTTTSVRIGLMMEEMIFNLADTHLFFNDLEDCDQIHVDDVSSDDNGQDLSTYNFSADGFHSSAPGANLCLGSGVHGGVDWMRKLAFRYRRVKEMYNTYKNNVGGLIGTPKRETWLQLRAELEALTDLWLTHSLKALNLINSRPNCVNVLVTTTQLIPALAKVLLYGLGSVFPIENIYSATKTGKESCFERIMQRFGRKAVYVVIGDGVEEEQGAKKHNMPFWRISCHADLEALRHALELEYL
Target sequence (Q15475 whole entry, looked up): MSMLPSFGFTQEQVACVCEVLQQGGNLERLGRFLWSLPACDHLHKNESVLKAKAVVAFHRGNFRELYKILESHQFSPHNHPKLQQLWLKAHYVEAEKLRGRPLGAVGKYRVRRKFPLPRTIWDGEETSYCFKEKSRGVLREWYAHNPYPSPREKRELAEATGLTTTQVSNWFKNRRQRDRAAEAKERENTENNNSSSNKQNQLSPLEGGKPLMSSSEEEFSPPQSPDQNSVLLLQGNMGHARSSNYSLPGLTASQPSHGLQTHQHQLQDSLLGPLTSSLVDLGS
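AlphaScreen with GST-Six1 and His-Eya2 (5X mix: 250 nM and 500 nM), glutathione donor and nickel acceptor beads; buffer 50 mM Tris pH 8.0, 300 mM NaCl, 1 mM TCEP; 1 h at 37 C in the dark.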
IL-1B inflam inh: qHTS for Inhibitors of Inflammasome Signaling: IL-1-beta AlphaLISA Primary Screen. activity change, % at 57.5 µM. 360,000 tested, 4.7% active. THP-1 LPS/ATP IL-1B secretion, AlphaLISA, 16 h; stronger effect = lower value; in the data active means activity change below about -50%; inconclusive means mostly about -30% to -49%
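Secreted IL-1B measured by AlphaLISA bead assay after 16 h compound exposure of THP-1 cells; compounds (final up to 57.5 uM) added 1 h before LPS (250 ng/mL) and ATP (1.25 mM) stimulation; lower signal means less secretion.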
TDP1 block: qHTS Assay for Inhibitors of Tyrosyl-DNA Phosphodiesterase (TDP1). Tyrosyl-DNA phosphodiesterase 1 (Homo sapiens), Q9NUW8. recombinant TDP1, AlphaScreen DNA substrate cleavage. 350,000 tested, 0.28% active. Potency, µM (series often up to 130 µM), for inactives: at the highest dose activity change, negative = inhibition, hits mostly inhibitors; further: potency means the concentration at half of the fitted maximal effect; nearly all actives have a fitted effect of over 40% in size
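E. coli-derived human Tdp1, 1 nM final. Cpd preinc 15 min RT; substrate 15 nM final, 5 min RT; AS bead mix 10 ug/ml final, 10 min RT. Signal loss = tyrosine-FITC cleavage. No-enzyme wells = max signal.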
DT40 TDP1 no CPT: qHTS for Inhibitors of human tyrosyl-DNA phosphodiesterase 1 (TDP1): qHTS in cells in absence of CPT; DT40 Tdp1-/- hTDP1 cells, no CPT, ATP luminescence, 48 h; Potency, µM (series often up to 46.2 µM), for the others: at the highest dose activity change, negative = growth inhibition, hits mostly inhibitors; 420,000 tested, 15% active; AID 686978, 2013; further: potency means the concentration at half of the fitted maximal effect; nearly all actives have a fitted effect of over 55% in size
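Camptothecin absent (DMSO only). Human TDP1-complemented DT40 knockout cells, 400 cells/well, 37 °C for minimum 48 hr; ATP measured via CellTiter-Glo, 30 min dark incubation, luminescence.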
CtBP-E1A blk: qHTS Assay for Inhibitors of the CtBP/E1A Interaction. CtBP / adenovirus E1A interaction (AlphaScreen). AlphaScreen GST-E1A/His-CtBP binding, 1536-well; stronger effect = lower value. activity change, % (no concentration beside the values). 340,000 tested, 0.49% active; in the data active means activity change below about -65%; inconclusive means mostly about -30% to -63%
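AlphaScreen with 125 nM GST-E1A and 125 nM His-CtBP (5X stocks) in Tris pH 8.0, 300 mM NaCl, BSA, Tween 20, TCEP. Compounds preincubated 2 h at 37 deg C, then glutathione donor/nickel acceptor beads added for 1 h at 37 deg C in dark.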
Starred values were filed as active, the others as inactive; ? = inconclusive; . = not tested or not shown; ! = not confirmed by another sample; [ ] = remark or other dose. Unless noted, the call rests on the fitted dose curve; in most records, active means well fitted curve in the direction sought with a large enough effect; inconclusive means small, poorly fitted or top-dose-only effect, or another doubt; inactive means no such curve, though single readings can be large; an effect the other way counts as inactive or inconclusive. On the % scale 0 is the no-effect control and ±100 the full control effect.

SMILES	DT40 TDP1 CPT	Six1-Eya2 inh	IL-1B inflam inh	TDP1 block	DT40 TDP1 no CPT	CtBP-E1A blk
CCCCn1c(=O)c(C(=O)Nc2cccc(C)c2)c(O)c2ccccc21	5.8µM*	1	25	.	4.6µM*	.
N#CC(Cl)Cl	.	.	.	-6%	.	.
O=C(O)CCCCC1SCC2NC(=O)NC21 (centres undefined)	5%	3	-56*	24%	5%	8
Cc1ccc(S(=O)(=O)N2CN3CCN(C3)C2)cc1	16µM*	-17	0	2%	?	-19
CCCCc1nc2ccccc2c(=O)n1-c1ccccc1O	?	14	2	0%	?	2
NC(N)=N/N=C/c1cn(-c2ccccc2)nc1-c1cccs1	10µM*	0	-98*	1%	10µM*	.
CC1CCC2C(C)C(=O)OC3O[C@]4(C)CCC1[C@@]32OO4 (some centres undefined)	.	.	.	12%	.	.
COc1ccc(CN(CCc2c[nH]c3ccccc23)Cc2ccc(OC)cc2)cc1	16µM*	-19	-15	.	15µM*	5
O=C(c1csnn1)N1CCC[C@@]2(CCN(Cc3ccncc3)C2)C1	-4%	.	.	.	-12%	.
COC1=CC=C2[C@H]3Cc4ccc(OC)c5c4[C@@]2(CCN3C)[C@H]1O5	3%	-6	-7	1%	-21%	-3
CCN(CC(=O)Nc1ccc(C#N)c(Cl)c1)CC(=O)NC(C)(C)C	?	3	-14	3%	23µM*	-19
O=C1NC(=S)N(c2ccc(F)cc2)C(=O)/C1=C/c1ccccc1O	?	2	1	.	-12%	2
Cc1c(C(=O)c2ccc3ccccc3c2)c2cccc3c2n1[C@H](CN1CCOCC1)CO3	12µM*	.	.	14%	?	.
COC(=O)C1=C(c2ccc(OC(F)(F)F)cc2)C[C@@H]2CC[C@H]1N2C(=O)NC1Cc2ccccc2C1	23µM*	0	-23	0%	?	11
CC1=C(C)CC2(C(=O)NC(=O)NC2=O)C(C)C1 (centres undefined)	-7%	3	6	.	0%	9
O=c1[nH]c(=S)[nH]c(O)c1/C=N/N1CCOCC1	-10%	11	0	-1%	-12%	.
Cc1ccc(C(=O)Nc2ccncc2)cc1S(=O)(=O)N1CCCCC1	23µM*	-1	32	.	18µM*	-18
CCC1(C2=NCCN2)Cc2ccccc2O1 (centres undefined)	4.7µM*!	3	7	7%[56.1 µM]	4.7µM*!	7
O=c1[nH]c2ccccc2c(=O)n1-c1ccc(Cl)c(Cl)c1	?	.	.	3%[2.28 µM]	-14%	.
O=c1c2cc(N3CCOCC3)ccc2[nH]c(=S)n1Cc1ccc(Cl)cc1	21µM*	0	0	-2%	15µM*	0
O=c1[nH]c(=S)n(CCC2=CCCCC2)c(O)c1C=NC1CCN(Cc2ccccc2)CC1	21µM*	4	0	1%	?	0
